Most compounds without a hit are left out; they make up all but 1% or so of the library.
TSHR antagonist – Antagonists of the Thyroid Stimulating Hormone Receptor: HTS campaign; Thyrotropin receptor (Homo sapiens), P16473; TSHR-expressing cells, TSH-stimulated cAMP HTRF, 2 h; hits give low values; activity change, negative = inhibition, % at 11.5 µM; 330,000 tested, 0.2% active; AID 504810, 2011;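 active = activity change below a set negative limit, meaning inhibition stronger than a set level, cut at about -70% in these data; inconclusive = activity change between two set negative limits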; note: % is set by controls: 0 for no effect and ±100 for the full control effect
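TSHR-expressing cells, 200/well, pre-treated with compound, then stimulated with EC80 TSH (4nM final) for 2 hours at 37 deg C. cAMP measured by competitive HTRF: anti-cAMP cryptate antibody in lysis buffer plus cAMP-d2, read after 30 minutes at room temperature.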
NPSR antag – qHTS Assay for Antagonists of the Neuropeptide S Receptor: cAMP Signal Transduction; Potency, µM (top dose mostly 38.3 µM), for the others: at the top dose activity change, negative = inhibition, usual class: inhibitors; CHO-NPSR cells, cAMP TR-FRET, antagonist mode; AID 1461, 2008; Q6W5P4; 220,000 tested, 1% active; note: potency is the fitted concentration of half-maximal effect; % is set by controls: 0 for no effect and ±100 for the full control effect; nearly all actives have a fitted effect of over 50% in size
TCR activator – Activators of T cell receptors: qHTS campaign; primary human leukocytes, anti-CD3, IL-2 HTRF, 48 h; Potency, µM (series often up to 9.22 µM), without a hit: at the top dose activation of IL-2 secretion, hits mostly activators; 330,000 tested, under 10 active; note: % of control where 0% means no effect
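IL-2 release read by HTRF sandwich (Eu cryptate donor, d2 acceptor, 665 nm emission) after 48 hr exposure of primary human leukocytes to compound together with anti-CD3 beads in the absence of co-stimulatory signals.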
TexasRed fluor – Total Fluorescence Counterscreen for Inhibitors of the Interaction of Thyroid Hormone Receptor and Steroid Receptor Coregulator 2. Potency, µM (series often up to 106 µM), without a hit: at the highest dose fluorescence change, negative = quenching. 280,000 tested, 0.29% active. TRb/SRC2 Texas Red total fluorescence interference; active = well fitted curve in either direction with a large enough effect; inconclusive = small, poorly fitted or top-dose-only effect; note: potency is the fitted concentration of half-maximal effect; % is set by controls: 0 for no effect and ±100 for the full control effect
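Human TRb ligand-binding domain at 0.6 uM with 20 nM Texas Red SRC2 peptide in Tris buffer containing 1 uM T3 and 5% DMSO, incubated with compound 5 h at ambient temperature. Total fluorescence (555/632 nm) calculated as parallel + 2 × perpendicular.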
TRb-SRC2 inh – qHTS for Inhibitors of the Interaction of Thyroid Hormone Receptor and Steroid Receptor Coregulator 2; TRbeta-SRC2 peptide binding, fluorescence polarization; receptor liganded with 1 µM T3; Thyroid hormone receptor beta (Homo sapiens), P10828; AID 1469, 2008; Potency, µM (series often up to 106 µM), without a hit: at the top dose activity change, negative = inhibition, hits mostly inhibitors; 280,000 tested, 0.065% active;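 note: potency is the fitted concentration of half-maximal effect; plate controls were bound peptide for no effect and peptide without receptor for full effect; nearly all actives have a fitted effect of over 50% in size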
Target sequence (P10828 whole entry, looked up): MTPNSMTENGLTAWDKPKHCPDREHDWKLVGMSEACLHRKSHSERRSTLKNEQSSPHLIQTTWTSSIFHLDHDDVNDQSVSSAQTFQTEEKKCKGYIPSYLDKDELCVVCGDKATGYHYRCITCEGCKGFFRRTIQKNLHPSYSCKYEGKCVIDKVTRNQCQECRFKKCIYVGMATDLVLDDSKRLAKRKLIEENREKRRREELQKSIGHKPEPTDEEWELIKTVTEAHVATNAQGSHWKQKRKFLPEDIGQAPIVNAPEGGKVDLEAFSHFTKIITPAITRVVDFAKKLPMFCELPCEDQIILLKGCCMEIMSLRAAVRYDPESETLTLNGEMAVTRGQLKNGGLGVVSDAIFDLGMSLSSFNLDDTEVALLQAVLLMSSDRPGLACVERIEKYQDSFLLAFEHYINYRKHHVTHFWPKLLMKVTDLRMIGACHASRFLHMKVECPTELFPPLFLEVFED
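Assay buffer: 20 mM Tris-HCl, 100 mM NaCl, 10% glycerol, 1 mM EDTA, 0.01% NP-40, 1 mM DTT, 1 uM T3, 5% DMSO; TRb LBD 0.6 uM, Texas Red SRC2 20 nM; FP after 5 hr.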
FBPA coupling cs – qHTS Assay for Inhibitors of Fructose-1,6-bisphosphate Aldolase from Giardia Lamblia: Coupling assay counterscreen | coupling enzyme system counterscreen, AmpLite Red fluorescence | activity change, negative = inhibition, % at 58.2 µM, hits read low | 290,000 tested, 0.67% active; in the data active = activity change below about -30%; note: % is set by controls: 0 for no effect and ±100 for the full control effect
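First, compound is pin-transferred into glyceraldehyde-3-phosphate coupling-enzyme reagent at 57.5 uM final and held 10 min at RT. Next, substrate, coupling system and AmpLite Red are added. After 20 min RT, fluorescence (525/598 nm) is read.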
An asterisk follows results filed as active; [ ] = remark or other dose. Unless noted, calls come from the whole dose curve; as a rule, active = well fitted curve in the direction sought with a large enough effect; inconclusive = small, poorly fitted or top-dose-only effect, or another doubt; inactive = no such curve, though single readings can be large; an effect the other way counts as inactive or inconclusive.

Screening COc1ccc(-c2csc(NC(=O)c3ccccc3NS(=O)(=O)c3ccc(C)cc3)n2)cc1 returned TSHR antagonist -82*, NPSR antag -41%, TCR activator -4%[46.1 µM], TexasRed fluor -21%, TRb-SRC2 inh 15% and FBPA coupling cs 2.
For CC1=C(C(=O)N2CCOCC2)C(c2ccc(O)cc2)NC(=S)N1 (configuration not stated) the results were TSHR antagonist 23, NPSR antag 14%, TCR activator 3%[46.1 µM], TexasRed fluor -1%, TRb-SRC2 inh -7% and FBPA coupling cs 0.
Screening CCOC(=O)N1CCc2c(sc(NC(C)=O)c2C(N)=O)C1 returned TCR activator -6%.
`COc1ccc(-c2nn(-c3ccccc3)cc2/C=N/NC(=O)c2ccc(Br)o2)cc1` gave TSHR antagonist -95*, NPSR antag 6.3µM*, TCR activator 3%, TexasRed fluor -1%, TRb-SRC2 inh 3% and FBPA coupling cs -2.
For COc1ccc(C2Nc3ccc4ccccc4c3-c3c2c(=O)oc2ccccc32)cc1 (configuration not stated) the results were TSHR antagonist 14, NPSR antag 7.9µM*, TexasRed fluor -2%, TRb-SRC2 inh 4% and FBPA coupling cs 0.
`COc1cc([N+](=O)[O-])c2ncsc2c1` gave TSHR antagonist 11, NPSR antag 15%, TCR activator -4%[46.1 µM], TexasRed fluor 0%, TRb-SRC2 inh 3% and FBPA coupling cs -3.
Screening CC(=O)Nc1ccc(S(=O)(=O)N2CCN=C2SCc2ccc(C)cc2)cc1 returned TSHR antagonist -8 and TCR activator -1%.
Screening COc1ccccc1NC(=O)c1sc2nc(-c3cc4ccccc4oc3=O)[nH]c(=O)c2c1C returned TexasRed fluor 9% and TRb-SRC2 inh -10%.
`COc1ccc2c(c1)CCc1cc(C(=O)N3CCN(c4ccc(N5CCOCC5)nn4)CC3)sc1-2` gave TSHR antagonist -12, NPSR antag -12%[46.1 µM], TCR activator 1%, TexasRed fluor -4%, TRb-SRC2 inh -5% and FBPA coupling cs -58*.
`CCOC(=O)c1c(CSC(=N)N)n(-c2ccc(Br)cc2)c2cc(Br)c(OC(C)=O)cc12` gave TSHR antagonist 3, NPSR antag 10µM*, TCR activator -4%, TexasRed fluor -4%, TRb-SRC2 inh -6% and FBPA coupling cs -2.
For Cc1ccc(NC(=O)N2CCc3cc(S(=O)(=O)N4CCC(C)CC4)ccc32)cc1F the results were TexasRed fluor 28µM*[quencher] and TRb-SRC2 inh -17%.
S=C(NC1CCCCC1)N1CCN(c2ccccn2)CC1 was read as TSHR antagonist 0, NPSR antag 11%, TCR activator 5%[46.1 µM], TexasRed fluor 0%, TRb-SRC2 inh -6% and FBPA coupling cs -41*.
Screening CC(C)(C)NC(=O)COC(=O)c1cc(F)c(F)cc1Cl returned TSHR antagonist 7, NPSR antag -4%[46.1 µM], TCR activator -11%, TexasRed fluor -6%, TRb-SRC2 inh 4% and FBPA coupling cs -61*.
`COc1ccc(S(=O)(=O)NCCSc2nnnn2-c2ccccc2)cc1OC` gave TexasRed fluor 8.9µM*[quencher] and TRb-SRC2 inh -8%.
Cc1noc(/C=C/c2cccs2)c1S(=O)(=O)N1CCC(C(=O)NCc2ccccc2Cl)CC1 was read as TexasRed fluor -1% and TRb-SRC2 inh -7%.
CSc1cccc(NC(=O)Cn2c3ncccc3c(=O)n2-c2ccc(C)cc2)c1 was read as TexasRed fluor 0% and TRb-SRC2 inh -1%.
Screening CCc1ccc(-n2c(=O)c3sc4ccccc4c3n(CC(=O)N3CCCC3)c2=O)cc1 returned TexasRed fluor 1% and TRb-SRC2 inh 2%.
For CCOC(=O)/C(=C\c1cccnc1)C(=O)c1cc(C(C)=O)c(Nc2ccccc2)s1 the results were TSHR antagonist -37, NPSR antag 3.2µM*, TCR activator 0%, TexasRed fluor -1%, TRb-SRC2 inh 1% and FBPA coupling cs 2.
CN(C)c1ccc(C=Nc2ccc(N(C)C)cc2)cc1 was read as TSHR antagonist -39, NPSR antag inconclusive, TCR activator inconclusive, TexasRed fluor inconclusive, TRb-SRC2 inh 50µM* and FBPA coupling cs -29.
CN(C)S(=O)(=O)N1CCN(c2ccnc3cc(Cl)ccc23)CC1 was read as TSHR antagonist -120*, TCR activator -1% and FBPA coupling cs 2.
`CCOC(=O)c1ccc(NC(=O)CC2C(=O)N(c3cccc(OC)c3)C(=O)N2Cc2cccnc2)cc1` (configuration not stated) gave TexasRed fluor -1% and TRb-SRC2 inh 1%.
COc1ccc(C2C3C=CCC(c4cccc(-c5ccc(C)cc5)c4)C3C(=O)N2Cc2ccccc2)cc1Cl (configuration not stated) was read as TSHR antagonist 3, NPSR antag 10µM*, TCR activator -7%, TexasRed fluor 0%, TRb-SRC2 inh -4% and FBPA coupling cs -2.
`Cc1cccc(C)c1OCC(=O)Nc1ccc(S(=O)(=O)Nc2ccccn2)cc1` gave TSHR antagonist 16, NPSR antag -2%, TCR activator 4%[46.1 µM], TexasRed fluor 71µM*[quencher], TRb-SRC2 inh -6% and FBPA coupling cs -1.
`COC(=O)CCC(=O)OC1(C)C(=O)C2=CN(Cc3ccc4c(c3)OCO4)C(c3ccc(OC)cc3)=CC2=C(Br)C1=O` (configuration not stated) gave TCR activator 7%, TexasRed fluor -1%[11.2 µM], TRb-SRC2 inh 0%[11.2 µM] and FBPA coupling cs -3.
For CC1(C)CCC2=C(O1)c1ccccc1C(=O)C2=O the results were TSHR antagonist 10, NPSR antag inconclusive, TexasRed fluor -7%, TRb-SRC2 inh inconclusive and FBPA coupling cs -56*.
For CCCCCn1c(NC(=O)c2ccco2)c(S(=O)(=O)c2ccc(C)cc2)c2nc3ccccc3nc21 the results were TSHR antagonist -9, NPSR antag 13µM*, TCR activator -3%, TexasRed fluor 1%, TRb-SRC2 inh -2% and FBPA coupling cs -15.
Screening CC1=Nc2cccc3cccc(c23)N1C returned TSHR antagonist -28, NPSR antag -8%, TCR activator 19%[46.1 µM], TexasRed fluor -2%[53 µM], TRb-SRC2 inh 0%[53 µM] and FBPA coupling cs -32*.

Source: PubChem BioAssay (National Center for Advancing Translational Sciences (NCATS))
